Read-out in assay [1]: Human Leukocyte Antigen - DR isotype (HLADR), HLA-DRA (gene 3122)
Kind of assay: BSK_CASM3C_HLADR: BioMAP Diversity Plus: CASM3C Assay for Human Leukocyte Antigen - DR isotype (HLADR) Biomarker Activity (AID 2283043).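 Further: cell-surface HLA-DR protein level quantified by ELISA.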 The settings on record: primary human coronary artery smooth muscle cells; actives raise or lower the signal.

Read-out in assay [2]: Monocyte Chemoattractant Protein-1 (MCP1), CCL2 (gene 6347)
Kind of assay: BSK_CASM3C_MCP1: BioMAP Diversity Plus: CASM3C Assay for Monocyte Chemoattractant Protein-1 (MCP1) Biomarker Activity (AID 2283046). Conditions: primary human coronary artery smooth muscle cells; actives raise or lower the signal.

Assay [3] can be described thus: BSK_CASM3C_Proliferation: Cell Proliferation Assessment in the BioMAP Diversity Plus: CASM3C Assay (AID 2283047).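 Further: sulforhodamine B total protein stain as relative cell number at 560 nm; sub-confluent cells exposed 48 h before staining; fitted both ways against DMSO so gain or loss of cell number.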 Conditions: primary human coronary artery smooth muscle cells.
Read-out in assay [4]: Tissue Factor, F3 (gene 2152)
Kind of assay: BSK_CASM3C_TissueFactor: BioMAP Diversity Plus: CASM3C Assay for Tissue Factor Biomarker Activity (AID 2283052).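 Further: cell surface tissue factor protein level read by ELISA.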 Conditions: primary human coronary artery smooth muscle cells; actives raise or lower the signal.

Read-out in assay [5]: Interferon-gamma inducible Protein 10 (IP10), CXCL10 (gene 3627)
Kind of assay: BSK_hDFCGF_IP10: BioMAP Diversity Plus: hDFCGF Assay for Interferon-gamma inducible Protein 10 (IP10) Biomarker Activity (AID 2283053). The settings on record: primary human foreskin fibroblasts; actives raise or lower the signal. An outline of the steps:
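ELISA read-out of IP-10 (CXCL10) from primary human skin fibroblasts, 24 h after compound addition. Gain or loss of signal versus DMSO baseline, bidirectional curve fitting.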

Read-out in assay [6]: Epidermal growth factor receptor (EGFR), EGFR (gene 1956)
Briefly: BSK_hDFCGF_EGFR: BioMAP Diversity Plus: hDFCGF Assay for Epidermal growth factor receptor (EGFR) Biomarker Activity (AID 2283057). The settings on record: primary human foreskin fibroblasts; actives raise or lower the signal. An outline of the steps: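 ELISA readout of EGFR on human dermal fibroblasts (primary foreskin cells), 24 h post-dosing; bidirectional curve fit vs DMSO baseline, gain or loss of signal scored.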

Read-out in assay [7]: Interleukin-8 (IL8), CXCL8 (gene 3576)
Briefly: BSK_hDFCGF_IL8: BioMAP Diversity Plus: hDFCGF Assay for Interleukin-8 (IL8) Biomarker Activity (AID 2283058). Conditions: primary human foreskin fibroblasts; actives raise or lower the signal. A digest of the protocol: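 IL-8 levels read by ELISA at 24 hours after dosing human skin fibroblast cultures. Parallel SRB staining assessed overt cytotoxicity, and gain or loss of signal was fitted against DMSO control.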

Assay [8] is described as follows: BSK_hDFCGF_Proliferation: Cell Proliferation Assessment in the BioMAP Diversity Plus: hDFCGF Assay (AID 2283059).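 Further: curves fitted for both rise and fall of signal versus DMSO baseline.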 The settings on record: primary human foreskin fibroblasts. A digest of the protocol:
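Total protein read at 560 nm after 0.1% SRB staining of TCA-fixed human skin fibroblasts, […]. Activity is fitted in both directions relative to DMSO as baseline.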

Assay [9] is described as follows: BSK_hDFCGF_SRB: Viability Assessment in the BioMAP Diversity Plus: hDFCGF Assay (AID 2283061).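 Further: cells exposed to compound for 24 h before the read.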 The settings on record: primary human foreskin fibroblasts. An outline of the steps:
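Viability was read as total protein: after 10% TCA fixation, wells were stained with 0.1% sulforhodamine B and read at 560 nm. Primary human foreskin fibroblasts were dosed for 24 h, with bidirectional fitting versus DMSO.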

Read-out in assay [10]: TIMP metallopeptidase inhibitor 1 (TIMP1), TIMP1 (gene 7076)
Kind of assay: BSK_hDFCGF_TIMP1: BioMAP Diversity Plus: hDFCGF Assay for TIMP metallopeptidase inhibitor 1 (TIMP1) Biomarker Activity (AID 2283062). The settings on record: primary human foreskin fibroblasts; actives raise or lower the signal. An outline of the steps:
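TIMP-1 measured by ELISA 24 h after chemical dosing of primary human skin fibroblasts, with gain or loss fitted relative to DMSO. Parallel SRB staining (560 nm) monitored overt cytotoxicity.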

Read-out in assay [11]: Monokine induced gamma interferon (MIG), CXCL9 (gene 4283)
Briefly: BSK_hDFCGF_MIG: BioMAP Diversity Plus: hDFCGF Assay for Monokine induced gamma interferon (MIG) Biomarker Activity (AID 2283063). Conditions: primary human foreskin fibroblasts; actives raise or lower the signal. An outline of the steps: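 Human primary foreskin fibroblasts in the hDFCGF system, exposed to test chemical for 24 h; MIG measured by ELISA. Bidirectional curve fitting against DMSO negative control as activity baseline.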

Read-out in assay [12]: Matrix Metallopeptidase 1 (MMP1), MMP1 (gene 4312)
Briefly: BSK_hDFCGF_MMP1: BioMAP Diversity Plus: hDFCGF Assay for Matrix Metallopeptidase 1 (MMP1) Biomarker Activity (AID 2283064). Conditions: primary human foreskin fibroblasts; actives raise or lower the signal. An outline of the steps:
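MMP1 levels quantified by ELISA 24 h after dosing human dermal fibroblast cultures, with parallel SRB total-protein staining for overt cytotoxicity. Data fitted in both directions against DMSO baseline.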

Read-out in assay [13]: Vascular cell adhesion molecule 1 (VCAM1), VCAM1 (gene 7412)
Kind of assay: BSK_hDFCGF_VCAM1: BioMAP Diversity Plus: hDFCGF Assay for Vascular cell adhesion molecule 1 (VCAM1) Biomarker Activity (AID 2283065).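 On AC50: VCAM-1 protein level quantified by ELISA after 24 h chemical exposure.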 Conditions: primary human foreskin fibroblasts; actives raise or lower the signal. A digest of the protocol:
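ELISA readout of VCAM-1 on human dermal fibroblast primary cultures, 24 h after chemical exposure. Gain or loss of signal fitted in both directions against DMSO baseline.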

Read-out in assay [14]: Plasminogen activator inhibitor-1 (PAI1), SERPINE1 (gene 5054)
Kind of assay: BSK_hDFCGF_PAI1: BioMAP Diversity Plus: hDFCGF Assay for Plasminogen activator inhibitor-1 (PAI1) Biomarker Activity (AID 2283066). Conditions: primary human foreskin fibroblasts; actives raise or lower the signal. An outline of the steps: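 ELISA readout of PAI-1 from primary human skin fibroblast cultures, 24 h after compound addition. Gain or loss of signal was fitted bidirectionally against DMSO baseline.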

Read-out in assay [15]: Interferon-gamma inducible Protein 10 (IP10), CXCL10 (gene 3627)
Kind of assay: BSK_KF3CT_IP10: BioMAP Diversity Plus: KF3CT Assay for Interferon-gamma inducible Protein 10 (IP10) Biomarker Activity (AID 2283068). Conditions: primary human keratinocytes with fibroblasts; actives raise or lower the signal. A digest of the protocol:
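Human keratinocyte plus foreskin fibroblast primary co-culture exposed to test chemical for 24 h; IP-10 measured by ELISA. Concentration-response fitted bidirectionally against DMSO control as baseline.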

Read-out in assay [16]: Transforming growth factor beta 1 (TGFb1), TGFB1 (gene 7040)
Briefly: BSK_KF3CT_TGFb1: BioMAP Diversity Plus: KF3CT Assay for Transforming growth factor beta 1 (TGFb1) Biomarker Activity (AID 2283072). Conditions: primary human keratinocytes with fibroblasts; actives raise or lower the signal. An outline of the steps:
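Read-out: ELISA for TGF-b1 in keratinocyte/foreskin fibroblast human skin co-culture, 24 h after dosing; bidirectional curve fit vs DMSO baseline; gain or loss of signal scored.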

Read-out in assay [17]: urokinase plasminogen activator (uPA), PLAU (gene 5328)
Kind of assay: BSK_KF3CT_uPA: BioMAP Diversity Plus: KF3CT Assay for urokinase plasminogen activator (uPA) Biomarker Activity (AID 2283075). The settings on record: primary human keratinocytes with fibroblasts; actives raise or lower the signal. An outline of the steps: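 ELISA read-out of uPA 24 h after dosing human skin keratinocytes co-cultured with foreskin fibroblasts. Signal change fitted both ways relative to DMSO; sulforhodamine B on parallel cultures marks overt cytotoxicity.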

Read-out in assay [18]: CD40, CD40 (gene 958)
Kind of assay: BSK_LPS_CD40: BioMAP Diversity Plus: LPS Assay for CD40 Biomarker Activity (AID 2283076). Conditions: primary human HUVEC with PBMC; actives raise or lower the signal. An outline of the steps: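 In the LPS system of human endothelial cells with peripheral blood mononuclear cells, CD40 levels were read by ELISA 24 h post-treatment. Signal changes in either direction were fitted against the DMSO baseline, with parallel SRB protein staining.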

The nature of assay [19]: BSK_LPS_SRB: Viability Assessment in the BioMAP Diversity Plus: LPS Assay (AID 2283079).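 Further: total protein by sulforhodamine B absorbance as a cytotoxicity measure; measured one day after compound addition.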 Conditions: primary human HUVEC with PBMC. An outline of the steps: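 SRB viability endpoint: cells fixed with 10% TCA, stained with 0.1% SRB, read at 560 nm, 24 h post-dose. HUVEC/PBMC co-culture; signal change in either direction scored relative to DMSO.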
Read-out in assay [20]: Macrophage colony-stimulating factor (MCSF), CSF1 (gene 1435)
Kind of assay: BSK_LPS_MCSF: BioMAP Diversity Plus: LPS Assay for Macrophage colony-stimulating factor (MCSF) Biomarker Activity (AID 2283083). The settings on record: primary human HUVEC with PBMC; actives raise or lower the signal. A digest of the protocol: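 Bidirectional fitting against DMSO was applied to M-CSF levels read by ELISA at 24 h post-dose. The system pairs human umbilical vein endothelium with peripheral blood mononuclear cells; parallel SRB staining tracked cytotoxicity.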

Calls of active or inactive are those of the source. How the source made its calls: active means hit-call score of the fitted dose curve at least 0.9, where 1 is the maximum; inactive means score below 0.9.

Regarding `CC(C)COP(=O)(OCC(C)C)OCC(C)C`, the outcome in assay [1], in assay [2], in assay [3], in assay [4], in assay [5] and in [6] was inactive. Moreover, the outcome in [7], in assay [8], in assay [9], in assay [10], in assay [11] and in assay [12] was inactive. The outcome in assay [13], in [14], in assay [15], in [16], in assay [17] and in assay [18] was inactive. Moreover, the result in assay [19] and in assay [20] was inactive.

As for `C=CC(=O)OCC(CC)CCCC` (stereo not given), the outcome in assay [1], in [2], in assay [3], in [4], in assay [6] and in assay [7] was inactive. In addition, the outcome in assay [15], in [18], in assay [19] and in assay [20] was inactive. For the same compound, the AC50 (commonly the midpoint of the concentration-response curve, whichever way the signal moves) in assay [5] was 27.6 µM (active); in assay [8] it was 30.3 µM (active); in assay [9] it was 32.2 µM (active); in assay [10], 27.5 µM (active); in assay [11], 30.5 µM (active); in [12] it was 30.4 µM (active). For the same compound, the AC50 in assay [13] is 16 µM (active); in assay [14], 20 µM (active); in assay [16], 0.164 µM (active); in assay [17], 0.016 µM (active).

Turning to `O=c1c2ccccc2c(=O)c2c1cc(Cl)c1[nH]c3c([nH]c12)c(Cl)cc1c(=O)c2ccccc2c(=O)c13`, the result in [1], in assay [2], in assay [3], in assay [4], in assay [6] and in [7] was inactive. For the same compound, the result in assay [8], in [9], in assay [10], in assay [11], in assay [12] and in [14] was inactive. The result in assay [15], in [16], in assay [17], in [18], in [19] and in [20] was inactive. Moreover, the AC50 is 29 µM (active) in assay [5] and 14.4 µM (active) in [13].

With `Cc1ccc(OP(=O)(Oc2ccc(C)cc2)Oc2ccc(C)cc2)cc1` (tested in a mixture with another compound), the result in assay [1], in [2], in assay [3], in assay [4], in [5] and in assay [6] was inactive. Further, the result in [7], in assay [10], in assay [11], in assay [12], in [13] and in [14] was inactive. Besides, the result in assay [15] and in assay [17] was inactive. Further, the AC50 is 20 µM (active) in [8]; 23.2 µM (active) in [9]; 4.81 µM (active) in [16]; 7.66 µM (active) in assay [18]; 20 µM (active) in [19]; 16.1 µM (active) in assay [20].

Take `N#CCCCCC#N`: the result in assay [1], in assay [2], in [3], in [4], in assay [5] and in assay [6] was inactive. The outcome in assay [7], in assay [8], in assay [9], in assay [10], in assay [11] and in [12] was inactive. Moreover, the outcome in [13], in assay [14], in assay [15], in assay [16], in assay [17] and in [18] was inactive. Further, the result in [19] and in assay [20] was inactive.

`CNC(=O)Oc1cc(C)c(SC)c(C)c1`: the AC50 is 12.9 µM (active) in assay [1], 20 µM (active) in assay [3], 8.16 µM (active) in assay [4] and 20 µM (active) in assay [18]. For the same compound, the outcome in [2], in [5], in assay [6], in [7], in assay [8] and in assay [9] was inactive. The result in assay [10], in [11], in assay [12], in [13], in [14] and in assay [15] was inactive. Further, the result in assay [16], in assay [17], in [19] and in [20] was inactive.

The values above are taken from PubChem BioAssay (EPA / NIEHS).
